Source: ChEMBL document CHEMBL4513146, “CO-ADD screening of Karazin Kharkiv National University (Ukraine) compounds”
Results with a measured potency or affinity are listed apart.

Columns and labels:
Staphylococcus aureus = settings: Concentration 32 ug.mL-1;; ASSAY_TEST Inhibition of Bacterial Growth; detection method Absorption (OD600); MEDIA CAMHB; plate type 384well; NBS; CORNING #3640; time 18 hr
Escherichia coli = settings: Concentration 32 ug.mL-1;; ASSAY_TEST Inhibition of Bacterial Growth; detection method Absorption (OD600); MEDIA CAMHB; plate type 384well; NBS; CORNING #3640; time 18 hr

Structure (SMILES)	Inhibition (Staphylococcus aureus)	Inhibition (Escherichia coli)
O=C(Cn1nc2ccc(SCc3ccc(Cl)cc3)nn2c1=O)Nc1ccc2c(c1)OCO2	9.4%	-2.43%
Cc1nnc2ccc(S(=O)(=O)N(Cc3cccc(F)c3)c3cccc(F)c3)cn12	-4.62%	-13.2%
CCOc1ccc(-n2ccn3c(SCC(=O)c4ccc(OC)c(OC)c4)nnc3c2=O)cc1	21.02%	1.32%
O=C(CSc1nnc2c3cc(-c4ccc(F)cc4)nn3ccn12)NCc1ccc(Cl)cc1	-3.32%	-11.03%
COc1ccc(-c2cc3c4nn(CC(=O)Nc5ccc(OC)cc5OC)c(=O)n4ccn3n2)cc1	6.72%	-3.4%
CC(C)c1nnc2c(SCC(=O)N3CCN(c4ccccc4F)CC3)nc3ccccc3n12	-2.06%	-6.39%
O=C(Cn1nc2c(N3CCOCC3)nccn2c1=O)NCc1ccc(F)cc1	19.72%	0.87%
Cc1cc(C)cc(N(Cc2ccccc2F)S(=O)(=O)c2cccn3c(C)nnc23)c1	15.31%	-0.2%
CCCNC(=O)Cn1nc2n(Cc3cccs3)c(=O)c3sccc3n2c1=O	6.83%	-4.01%
CC(C)Cn1c(=O)c2sccc2n2c(=O)n(CC(=O)N3CCC(Cc4ccccc4)CC3)nc12	-13.33%	-14.95%
Cc1ccc(CNC(=O)Cn2nc3ccc(SC4CCCCC4)nn3c2=O)cc1	11.69%	-11.87%
O=C(Cn1nc2c(SC3CCCCC3)nccn2c1=O)Nc1ccc(Cl)cc1F	4.94%	-2.75%
COc1ccc(NC(=O)Cn2nc3c4cc(-c5cc(C)ccc5C)nn4ccn3c2=O)c(OC)c1	3.39%	3.2%
CC(C)Sc1ccc2nn(CC(=O)Nc3ccc(F)cc3Cl)c(=O)n2n1	-4.06%	-3%
CC(C)(C)Sc1ccc2nn(CC(=O)N3CCN(c4ccc(F)cc4)CC3)c(=O)n2n1	4%	5.62%
O=c1c2sccc2n2c(=O)n(Cc3ccccc3Cl)nc2n1Cc1cccs1	-1.31%	-2.76%
CCOc1ccccc1NC(=O)Cn1nc2c(Sc3ccccc3)nccn2c1=O	-2.46%	-5.85%

Structure (SMILES)	Inhibition (Staphylococcus aureus)	Inhibition (Escherichia coli)
Cc1cc(C)c(NC(=O)CSc2nnc3ccc(C(=O)Nc4cccc(F)c4)cn23)c(C)c1	12.67%	2.09%
COc1ccc(NC(=O)Cn2nc3c(SC4CCCCC4)nccn3c2=O)cc1Cl	-11.83%	-6.21%
CC(C)Cc1ccc(S(=O)(=O)Nc2ccc3nncn3n2)cc1	13.61%	2.12%
O=C(Cn1nc2c3cc(-c4ccc(Cl)cc4)nn3ccn2c1=O)N1CCN(c2ccccc2)CC1	8.68%	-1.74%
Cc1nnc2c(=O)n(CC(=O)Nc3ccccc3Cl)c3ccccc3n12	10.77%	-2.02%
Cc1cc(C)c(NC(=O)Cn2nc3c(Sc4cccc(F)c4)nccn3c2=O)c(C)c1	9.93%	-1.39%
CCOC(=O)c1ccc(NC(=O)Cn2nc3c4sc(N5CCCC5)nc4ncn3c2=O)cc1	6.07%	-11.73%
COc1ccc(CNC(=O)Cn2nc3c(Oc4ccccc4C)nccn3c2=O)cc1	1.68%	-7.69%
CC(C)c1nnc2c(SCC(=O)Nc3ccccc3Br)nc3ccccc3n12	6.58%	-0.85%
COc1cc(NC(=O)CSc2nnc3c(=O)n(-c4cccc(OC)c4)ccn23)cc(OC)c1	2.57%	-9.3%
Cc1ccc(-c2nc(CSc3nc4ccccc4n4c(C(C)C)nnc34)c(C)o2)cc1	-8.56%	-6.52%
CCN(CCCNC(=O)CCc1nnc2ccc(-c3ccc(C)c(C)c3)nn12)c1ccccc1	-5.09%	-5.52%
Cc1cc(NC(=O)Cn2nc3ccc(SC(C)(C)C)nn3c2=O)ccc1Br	-0.85%	-5.34%
Cc1cccc(NC(=O)Cn2nc3c(SCc4ccc(Cl)cc4)nccn3c2=O)c1C	13.84%	-3.65%
C=Cc1ccc(CN(c2ccc(C(C)C)cc2)S(=O)(=O)c2cccn3c(C)nnc23)cc1	-12.1%	1.96%
Cc1ccc(CNC(=O)Cn2nc3c(Oc4ccccc4C)nccn3c2=O)cc1	5.58%	-1.39%
